Data reported in PubChem BioAssay (EPA / NIEHS).
Results filed as inconclusive are left out. The source made the active and inactive calls. Rule for the calls, unless noted: active = hit-call score of the fitted dose curve at least 0.9, where 1 is the maximum; inconclusive = response in the unintended direction; inactive = score below 0.9.

Legend:
[1] = target: Estrogen receptor beta (Homo sapiens) (UniProt Q92731); test: OT_ER_ERbERb_1440: Odyssey Thera (OT) 24-hour HEK293T Protein-Complementation Assay for Estrogen Receptor-beta/-beta Homodimer (AID 2283380);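 note: fluorescence gain from ER beta LBD homodimer complementation read by laser scanning cytometry; scored as signal increase over DMSO baseline for both agonists and antagonists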
How it was run: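 HEK293T cells stably expressing human ER-beta LBD (aa 310-547) PCA homodimer pair, dosed 24 h; formaldehyde-fixed, Draq5-stained. Readout: increase in nuclear (agonist) or nuclear plus cytoplasmic (antagonist) fluorescence intensity versus DMSO, gain-of-signal fitting.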

[2] = target: Estrogen receptor (Homo sapiens) (UniProt P03372); test: OT_ERa_GFPERaERE_0480: Odyssey Thera (OT) 8-hour HeLa Transcription Induction Assay for Estrogen Receptor (AID 2283381; active = hit-call score of the fitted dose curve at least 0.9, where 1 is the maximum; inactive = score below 0.9)
How it was run: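 HeLa cells dosed with compound and imaged by fluorescence microscopy at 8 h; GFP induction from an ERE reporter quantified by high-content image analysis and fitted as gain of signal against DMSO baseline.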

[3] = target: Estrogen receptor (Homo sapiens) (UniProt P03372); test: OT_ERa_GFPERaERE_0120: Odyssey Thera (OT) 2-hour HeLa Transcription Induction Assay for Estrogen Receptor (AID 2283382)
How it was run: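 HeLa cells were dosed with test chemical and read 2 hours later for GFP-ERα/ERE-linked fluorescent protein induction by fluorescence microscopy. Gain-of-signal was fitted relative to DMSO baseline, quantified by high content image analysis.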

[4] = target: Retinoic acid receptor RXR-alpha (Homo sapiens) (UniProt P19793); test: OT_NURR1_NURR1RXRa_0480: Odyssey Thera (OT) 8-hour HEK293T Protein Complementation Assay for Nurr1/retinoid X receptor (RXR) (AID 2283385)
How it was run: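 HEK293T cells expressing Nurr1 and RXRα fused to reporter fragments were dosed with compound for 8 hours. Complex formation was read as fluorescence intensity and analysed as gain of signal against DMSO as baseline.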

[5] = target: Peroxisome proliferator-activated receptor gamma (Homo sapiens) (UniProt P37231); test: OT_PPARg_PPARgSRC1_1440: Odyssey Thera (OT) 24-hour Protein-Complementation Assay for Peroxisome Proliferator-activated Receptor Gamma/ SRC-1 Co-activator (AID 2283388)
How it was run: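 HEK293T cells transiently transfected with PPARg and SRC-1 fused via (Gly4Ser)2 linker to split Venus YFP fragments (IFP1/IFP2) were dosed 24 h; fixed, Draq5-stained, imaged at 488/635 nm; nuclear/cytoplasmic fluorescence ratio scored versus DMSO baseline, gain-of-signal.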

[6] = ATG_XTT_Cytotoxicity: Cytotoxicity Assessment in the Attagene TRANS-FACTORIAL HepG2 Assay (AID 2283584);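 for AC50: cells exposed to compound for 24 h before reading; active means loss of viability signal versus DMSO baseline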
How it was run: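 HepG2 human liver cells, transiently transfected with multiple GAL4-UAS reporter units, were dosed and read at 24 h by XTT as cell number. Loss of signal was fitted relative to DMSO negative control baseline.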

[7] = TOX21_p53_BLA_p2_viability: Viability Assessment in the Tox21 HCT-116 p53 Agonism Beta-lactamase Assay, Phase 2 (AID 2283591);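 note: compound exposure lasted 16 h at 37 °C; actives lower the ATP signal meaning cytotoxicity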
How it was run: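 HCT-116 p53-bla cells (4000/well) rested 5 h at 37C, then received compounds in DMSO (217-fold dilution) for 16 h at 37C, 5% CO2. After the CCF4 read, CellTiter-Glo was added; ATP luminescence was read after 30 min at room temperature.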

[8] = target: Bile acid receptor (Homo sapiens) (UniProt Q96RI1); test: OT_FXR_FXRSRC1_0480: Odyssey Thera (OT) 8-hour HEK293T Protein-Complementation Assay for Farnesoid X receptor/SRC-1 Co-activator (AID 2283383)
How it was run: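 HEK293T cells expressing FXR and SRC-1 fused to reporter fragments were dosed with compound for 8 h; fluorescence from the reconstituted reporter marked co-activator recruitment. Gain of signal was fitted against the DMSO baseline.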

[9] = target: Retinoic acid receptor RXR-alpha (Homo sapiens) (UniProt P19793); test: OT_NURR1_NURR1RXRa_1440: Odyssey Thera (OT) 24-hour HEK293T Protein Complementation Assay for Nurr1/retinoid X receptor (RXR) (AID 2283386)
How it was run: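 HEK293T cells were dosed with compound and read 24 h later by fluorescence intensity in a protein-fragment complementation format, where Nurr1–RXRα interaction reconstitutes a split reporter. Activity was fitted as gain of signal relative to DMSO baseline.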

[10] = CEETOX_H295R_11DCORT: CeeTox H295R High-throughput Steroidogenesis Assay for 11-Deoxycortisol (11DCORT) (AID 2283432; active = hit-call score of the fitted dose curve at least 0.9, where 1 is the maximum; inactive = score below 0.9;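 for AC50: 11-deoxycortisol secreted into the medium measured by LC-MS/MS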); settings: actives raise or lower the signal
How it was run: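 Steroidogenesis in human H295R cells: 48 h chemical exposure after forskolin priming, 11-deoxycortisol measured by LC-MS/MS.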

[11] = CEETOX_H295R_OHPREG: CeeTox H295R High-throughput Steroidogenesis Assay for OH-Pregnenolone (OHPREG) (AID 2283434; active = hit-call score of the fitted dose curve at least 0.9, where 1 is the maximum; inactive = score below 0.9); settings: actives raise or lower the signal
How it was run: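 Human adrenal H295R cells were prestimulated 48 h with 10 uM forskolin, then exposed 48 h to chemical in 0.1% DMSO. Medium 17alpha-hydroxypregnenolone was quantified by HPLC-MS/MS after MTBE extraction; bidirectional fitting versus DMSO baseline.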

[12] = CEETOX_H295R_OHPROG: CeeTox H295R High-throughput Steroidogenesis Assay for OH-Progesterone (OHPROG) (AID 2283435; active = hit-call score of the fitted dose curve at least 0.9, where 1 is the maximum; inactive = score below 0.9); settings: actives raise or lower the signal
How it was run: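 H295R human adrenal cells were prestimulated 48 h with 10 uM forskolin, then exposed 48 h to test chemical (0.1% DMSO final). 17alpha-hydroxyprogesterone in medium was measured by HPLC-MS/MS after MTBE extraction; bidirectional fitting vs DMSO.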

[13] = CEETOX_H295R_CORTISOL: CeeTox H295R High-throughput Steroidogenesis Assay for Cortisol (AID 2283438; active = hit-call score of the fitted dose curve at least 0.9, where 1 is the maximum; inactive = score below 0.9;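 note: cortisol secreted into medium quantified by LC-MS/MS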); settings: actives raise or lower the signal
How it was run: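 H295R human adrenal cells were prestimulated 48 h with 10 uM forskolin, then exposed 48 h to test chemical (0.1% DMSO final). Medium cortisol was quantified by HPLC-MS/MS after MTBE extraction; bidirectional fitting relative to DMSO baseline.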

[14] = CEETOX_H295R_DOC: CeeTox H295R High-throughput Steroidogenesis Assay for DOC (AID 2283439; active = hit-call score of the fitted dose curve at least 0.9, where 1 is the maximum; inactive = score below 0.9); settings: actives raise or lower the signal
How it was run: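 H295R adrenal cells prestimulated 48 h with 10 uM forskolin, then exposed 48 h to test chemical (0.1% DMSO final). Medium 11-deoxycorticosterone extracted with MTBE, quantified by HPLC-MS/MS; bidirectional fit versus DMSO baseline; MTT viability in same wells.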

[15] = CEETOX_H295R_PROG: CeeTox H295R High-throughput Steroidogenesis Assay for Progesterone (PROG) (AID 2283442; active = hit-call score of the fitted dose curve at least 0.9, where 1 is the maximum; inactive = score below 0.9;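 note: human H295R adrenal cells primed with 10 µM forskolin before dosing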); settings: actives raise or lower the signal
How it was run: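 H295R human adrenal cells were prestimulated with 10 uM forskolin for 48 h, then exposed to test chemical (0.1% DMSO final) for 48 h. Medium progesterone was MTBE-extracted and quantified by HPLC-MS/MS, with bidirectional fitting against DMSO.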

[16] = CEETOX_H295R_ANDR: CeeTox H295R High-throughput Steroidogenesis Assay for Androstenedione (ANDR) (AID 2283436; active = hit-call score of the fitted dose curve at least 0.9, where 1 is the maximum; inactive = score below 0.9); settings: actives raise or lower the signal
How it was run: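 H295R human adrenal cells (passages ≤10) were exposed to test chemicals for 48 h; androstenedione in medium was MTBE-extracted and quantified by HPLC-MS/MS against a 7-point standard curve. Bidirectional fitting used DMSO as baseline.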

[17] = CEETOX_H295R_CORTIC: CeeTox H295R High-throughput Steroidogenesis Assay for Corticosterone (CORTIC) (AID 2283437; active = hit-call score of the fitted dose curve at least 0.9, where 1 is the maximum; inactive = score below 0.9;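 note: corticosterone secreted into medium quantified by mass spectrometry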); settings: actives raise or lower the signal
How it was run: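 H295R cells were prestimulated 48 h with 10 uM forskolin, then exposed 48 h to test chemical in 0.1% DMSO. Medium corticosterone was MTBE-extracted and quantified by HPLC-MS/MS; bidirectional fit versus DMSO baseline.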

[18] = CEETOX_H295R_ESTRADIOL: CeeTox H295R High-throughput Steroidogenesis Assay for Estradiol (AID 2283440; active = hit-call score of the fitted dose curve at least 0.9, where 1 is the maximum; inactive = score below 0.9;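 note: estradiol secreted into medium quantified by LC-MS/MS after dansyl derivatisation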); settings: actives raise or lower the signal
How it was run: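 H295R adrenocortical cells were prestimulated with 10 uM forskolin for 48 h, then exposed to test chemical in 0.1% DMSO for 48 h. Medium estradiol was extracted with MTBE, dansyl-derivatized and quantified by HPLC-MS/MS; bidirectional fit versus DMSO.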

[19] = CEETOX_H295R_ESTRONE: CeeTox H295R High-throughput Steroidogenesis Assay for Estrone (AID 2283441; active = hit-call score of the fitted dose curve at least 0.9, where 1 is the maximum; inactive = score below 0.9;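 note: estrone secreted into medium measured by LC-MS/MS after dansyl derivatization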); settings: actives raise or lower the signal
How it was run: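 H295R cells; 48 h forskolin (10 uM) prestimulation; 48 h compound exposure, 0.1% DMSO final. Medium estrone: MTBE extraction, dansyl derivatization, HPLC-MS/MS. Bidirectional fit vs DMSO.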

[20] = CEETOX_H295R_TESTO: CeeTox H295R High-throughput Steroidogenesis Assay for Testosterone (TESTO) (AID 2283457; active = hit-call score of the fitted dose curve at least 0.9, where 1 is the maximum; inactive = score below 0.9;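 for AC50: cells exposed to chemicals for 48 h before medium collection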); settings: actives raise or lower the signal
How it was run: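 H295R human adrenal cells in DMEM/F12 with ITS+ and Nu-Serum, exposed to chemicals for 48 h. Testosterone in medium measured by MTBE extraction, reverse-phase HPLC-MS/MS; bidirectional fit versus DMSO baseline. MTT viability checked in same wells.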

Measured: AC50

Sequence of Retinoic acid receptor RXR-alpha (Homo sapiens) (P19793 whole entry, looked up, the tested form may be a part): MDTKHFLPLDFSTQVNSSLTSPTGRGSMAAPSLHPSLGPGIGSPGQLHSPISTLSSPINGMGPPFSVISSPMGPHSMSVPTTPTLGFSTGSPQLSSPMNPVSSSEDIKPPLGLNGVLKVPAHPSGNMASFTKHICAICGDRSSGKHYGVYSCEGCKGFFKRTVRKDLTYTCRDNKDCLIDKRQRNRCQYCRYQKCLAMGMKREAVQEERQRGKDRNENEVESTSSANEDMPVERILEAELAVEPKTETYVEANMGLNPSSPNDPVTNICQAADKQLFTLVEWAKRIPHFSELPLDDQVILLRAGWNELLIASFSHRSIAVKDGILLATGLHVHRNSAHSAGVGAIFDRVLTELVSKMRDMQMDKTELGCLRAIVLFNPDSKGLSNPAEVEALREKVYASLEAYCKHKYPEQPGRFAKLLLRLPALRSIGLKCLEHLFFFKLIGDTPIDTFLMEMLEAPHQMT
Sequence of Estrogen receptor (Homo sapiens) (P03372 whole entry, looked up): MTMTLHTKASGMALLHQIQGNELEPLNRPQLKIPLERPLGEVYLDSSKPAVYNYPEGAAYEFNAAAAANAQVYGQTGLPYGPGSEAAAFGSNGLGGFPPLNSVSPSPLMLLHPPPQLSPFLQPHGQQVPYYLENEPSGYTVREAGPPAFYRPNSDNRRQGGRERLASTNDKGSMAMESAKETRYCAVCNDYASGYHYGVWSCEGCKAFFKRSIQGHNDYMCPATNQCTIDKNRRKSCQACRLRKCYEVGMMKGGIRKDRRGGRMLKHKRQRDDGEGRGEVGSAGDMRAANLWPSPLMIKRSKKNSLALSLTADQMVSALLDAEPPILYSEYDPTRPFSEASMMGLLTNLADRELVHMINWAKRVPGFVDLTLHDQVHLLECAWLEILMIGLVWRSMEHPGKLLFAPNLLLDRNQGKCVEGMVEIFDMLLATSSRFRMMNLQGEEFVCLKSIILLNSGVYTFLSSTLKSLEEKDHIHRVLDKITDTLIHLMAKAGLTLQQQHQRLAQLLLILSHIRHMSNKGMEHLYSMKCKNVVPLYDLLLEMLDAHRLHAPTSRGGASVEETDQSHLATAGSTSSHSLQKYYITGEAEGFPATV
Sequence of Peroxisome proliferator-activated receptor gamma (Homo sapiens) (P37231 whole entry, looked up, the tested form may be a part): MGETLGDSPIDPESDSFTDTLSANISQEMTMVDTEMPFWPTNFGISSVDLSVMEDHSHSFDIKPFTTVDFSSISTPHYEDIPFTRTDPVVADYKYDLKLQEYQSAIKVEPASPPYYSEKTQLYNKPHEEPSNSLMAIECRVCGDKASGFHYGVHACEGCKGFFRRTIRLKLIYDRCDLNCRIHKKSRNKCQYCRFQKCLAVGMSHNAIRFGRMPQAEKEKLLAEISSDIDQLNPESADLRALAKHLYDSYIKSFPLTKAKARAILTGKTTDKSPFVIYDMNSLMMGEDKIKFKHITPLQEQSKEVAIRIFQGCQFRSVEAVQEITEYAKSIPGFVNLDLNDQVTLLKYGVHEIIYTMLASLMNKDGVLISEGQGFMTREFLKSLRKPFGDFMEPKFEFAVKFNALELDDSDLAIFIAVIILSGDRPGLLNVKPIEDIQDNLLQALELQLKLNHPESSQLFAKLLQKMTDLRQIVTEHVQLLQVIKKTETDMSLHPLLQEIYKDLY
Sequence of Estrogen receptor beta (Homo sapiens) (Q92731 whole entry, looked up, the tested form may be a part): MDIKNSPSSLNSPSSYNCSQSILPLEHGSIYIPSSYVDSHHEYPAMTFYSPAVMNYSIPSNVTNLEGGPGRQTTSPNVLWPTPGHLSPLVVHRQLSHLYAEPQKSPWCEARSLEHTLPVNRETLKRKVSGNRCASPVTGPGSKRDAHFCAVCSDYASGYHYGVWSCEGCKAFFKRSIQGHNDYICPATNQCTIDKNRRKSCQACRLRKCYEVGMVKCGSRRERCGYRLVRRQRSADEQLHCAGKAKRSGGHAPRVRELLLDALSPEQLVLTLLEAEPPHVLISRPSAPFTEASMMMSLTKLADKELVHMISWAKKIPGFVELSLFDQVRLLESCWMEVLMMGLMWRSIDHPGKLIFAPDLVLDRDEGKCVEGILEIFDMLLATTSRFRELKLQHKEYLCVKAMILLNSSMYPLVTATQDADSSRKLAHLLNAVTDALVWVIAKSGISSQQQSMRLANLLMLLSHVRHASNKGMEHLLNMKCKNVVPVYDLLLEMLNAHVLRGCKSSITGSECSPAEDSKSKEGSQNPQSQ
Sequence of Bile acid receptor (Homo sapiens) (Q96RI1 whole entry, looked up, the tested form may be a part): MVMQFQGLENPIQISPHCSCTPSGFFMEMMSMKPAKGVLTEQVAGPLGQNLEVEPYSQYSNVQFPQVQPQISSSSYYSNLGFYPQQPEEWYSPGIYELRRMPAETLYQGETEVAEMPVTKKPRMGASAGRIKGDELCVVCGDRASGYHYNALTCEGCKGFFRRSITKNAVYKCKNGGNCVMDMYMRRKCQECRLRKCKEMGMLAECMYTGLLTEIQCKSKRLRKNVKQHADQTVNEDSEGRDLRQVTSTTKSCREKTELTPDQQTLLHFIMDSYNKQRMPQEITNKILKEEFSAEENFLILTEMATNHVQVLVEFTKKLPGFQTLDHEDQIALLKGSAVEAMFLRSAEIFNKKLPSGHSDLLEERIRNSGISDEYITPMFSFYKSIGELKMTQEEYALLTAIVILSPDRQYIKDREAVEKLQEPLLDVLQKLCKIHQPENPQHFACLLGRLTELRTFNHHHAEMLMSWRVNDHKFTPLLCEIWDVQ

CC/C=C\CCOC(C)=O
inactive: [1] | [2] | [3] | [4] | [5] | [6] | [7]

C#C[C@]1(O)CC[C@H]2[C@@H]3CCc4cc(OC)ccc4[C@H]3CC[C@@]21C
inactive: [4] | [5] | [10] | [11] | [13] | [14] | [6] | [7]
active: [2] 0.0277 µM | [3] 0.0294 µM | [8] 60.4 µM | [9] 78.8 µM | [12] 7.82 µM | [15] 3.58 µM

Cc1ccc(S(=O)(=O)NCl)cc1
inactive: [1] | [2] | [3] | [9] | [5] | [6] | [7]

CCCCCCOC(=O)c1ccccc1O
inactive: [1] | [2] | [3] | [8] | [4] | [9] | [5] | [6]

C(=C(c1ccccc1)c1ccccc1)c1ccccc1
active: [1] 1.59 µM | [2] 1.61 µM | [3] 1.52 µM | [8] 73.5 µM | [4] 90.2 µM | [9] 81.3 µM
inactive: [5] | [6] | [7]

CN(C)Cc1ccccc1O
inactive: [1] | [2] | [3] | [9] | [5] | [6] | [7]

[Co]
inactive: [1] | [2] | [3] | [8] | [9] | [5]

COC(=O)C1CCC(C(=O)OC)CC1 (stereo not given)
inactive: [1] | [2] | [3] | [8] | [4] | [5] | [6]

O=C(OCCOCCOCCOC(=O)c1ccccc1)c1ccccc1
inactive: [1] | [2] | [3] | [8] | [5] | [6] | [7]

CCCCOc1ccc(N)cc1
active: [1] 25.2 µM
inactive: [2] | [3] | [8] | [4] | [9] | [5] | [7]

Cc1cc(C)cc(O)c1
inactive: [1] | [2] | [3] | [9] | [5] | [6] | [7]

CC(=O)Nc1ccc(N=Nc2cc(C)ccc2O)cc1
inactive: [11] | [13] | [14] | [18] | [19] | [6]
active: [10] 33.7 µM | [12] 16 µM | [16] 25 µM | [17] 25 µM | [15] 20.9 µM | [20] 31.5 µM

CC(C)OC(=O)c1ccccc1C(=O)OC(C)C
inactive: [2] | [3] | [8] | [9] | [5] | [6]

CC(CCl)OP(=O)(OC(C)CCl)OC(C)CCl (stereo not given)
inactive: [1] | [2] | [3] | [8] | [4] | [5] | [6] | [7]

CCCCCCC(C)OC(=O)CCCCC(=O)OC(C)CCCCCC (stereo not given)
inactive: [1] | [2] | [3] | [8] | [4] | [9] | [5] | [6]

CNC(=S)NC
inactive: [2] | [3] | [8] | [4] | [5] | [6] | [7]

CCN(Cc1cccc(S(=O)(=O)O)c1)c1ccc(C(=C2C=CC(=[N+](CC)Cc3cccc(S(=O)(=O)O)c3)C=C2)c2ccc(O)cc2S(=O)(=O)[O-])cc1
inactive: [1] | [2] | [3] | [4] | [9] | [5] | [6]

O=S(=O)(O)c1ccc2ccccc2c1
inactive: [2] | [3] | [8] | [4] | [9] | [5] | [6] | [7]

CCCCC(CC)COP(=O)(O)OCC(CC)CCCC (stereo not given)
active: [5] 67.8 µM | [6] 146 µM
inactive: [2] | [3] | [8] | [4]

CCCCCCOC(=O)c1ccccc1
inactive: [1] | [2] | [3] | [8] | [4] | [5] | [6] | [7]

c1ccc(B(c2ccccc2)c2ccccc2)cc1
active: [3] 45.8 µM | [10] 33.7 µM | [11] 15 µM | [14] 8.03 µM | [15] 12.6 µM
not listed: [1] | [16] | [18] | [19] | [20]
inactive: all other assays above

C1COCCN1
inactive: [1] | [2] | [3] | [4] | [9] | [6] | [7]

OC[C@@H](O)[C@@H](O)[C@H](O)[C@@H](O)CO
inactive: [2] | [4] | [9] | [5] | [6] | [7]

CC(Cc1ccc(O)c(O)c1)C(C)Cc1ccc(O)c(O)c1 (stereo not given)
inactive: [9] | [5] | [11] | [18] | [19] | [6]
active: [1] 11.9 µM | [2] 11.9 µM | [3] 1.47 µM | [10] 79.6 µM | [12] 4.19 µM | [17] 12.7 µM | [13] 78.3 µM | [14] 11.7 µM | [15] 13.9 µM | [7] 63.6 µM

Cc1cccc(N(C)C)c1
inactive: [16] | [20]

CCCCCCS
inactive: [16] | [20]
